# From PubChem
# Cycloheximide cs = affects cycloheximide protein synthesis inhibition readout, counter-screen. cell reporter, cycloheximide protein synthesis inhibition counterscreen. max response, %. hit rate 12% among 300,000; in the data active means max response mostly above about 13%, no sharp cut-off; inactive means mostly below about 14%; further: read at 38.3 µM for the half of the compounds with a filed dose; 0% is about no effect
# Pf growth 96h = P. falciparum growth inhibition at 96 hour, primary screen for plastid delayed-death inhibitors. P. falciparum luciferase reporter growth, 96 h. Potency, µM (highest dose often 28.7 µM), inactives show at the top dose activity change, negative = inhibition, hits mostly inhibitors. hit rate 6.9% among 320,000. AID 504834; further: potency means the concentration at half of the fitted maximal effect; on the % scale 0 is the no-effect control and ±100 the full control effect
#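 Erythrocytes infected with luciferase-expressing P. falciparum were dispensed at 2% hematocrit and 0.05% parasitemia (final), then incubated with compounds 96 hours at 37 C in 5% CO2. Luminescence after detection reagent addition reported growth.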
# Shiga inhibitor = blocks Shiga toxin action in Vero cells; Vero cells, Shiga toxin protein synthesis inhibition reporter; inhibition, % at 38.7 µM; hit rate 9.2% among 290,000; AID 2315; in the data active means inhibition mostly above about 28%, no sharp cut-off; inactive means mostly below about 43%; further: 0% is about no effect
# Pf growth 48h = P. falciparum growth inhibition at 48 hours (one generation); P. falciparum luciferase growth in erythrocytes, 48 h; Potency, µM (titrated, usually from 28.7 µM), without a hit: at the highest dose activity change, negative = inhibition, actives largely listed as inhibitors; hit rate 5.9% among 310,000; AID 504832; further: potency means the concentration at half of the fitted maximal effect; on the % scale 0 is the no-effect control and ±100 the full control effect
#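 First compound was added to culture medium, then infected red cells at 0.1% parasitemia and 2% hematocrit (final). After incubation at 37 C under 5% CO2, luciferase detection reagent was dispensed and light output recorded.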
# Active calls of the source: *; ? = inconclusive; · = no result given. Hits are enriched below; roughly 21% of the tested compounds scored in any of these assays. Unless noted, the call rests on the fitted dose curve; in most records, active means well fitted inhibition curve with a large enough effect; inconclusive means small, poorly fitted or top-dose-only effect, or another doubt; inactive means no such curve, though single readings can be large or run the other way.
SMILES,Cycloheximide cs,Pf growth 96h,Shiga inhibitor,Pf growth 48h
O=C1CN(C(=O)COC(=O)c2ccc[n+]([O-])c2)c2ccccc2N1,-1.8,6.6%,-8.3,20.4%
Cc1nc(CSc2nsc(/C=C/N(C)C)c2C#N)cs1,28.7*,9.28µM*,102.6*,?
Cc1ccc(C)c(Cn2nc(-c3cc(C)ccc3C)ccc2=O)c1,-0.4,-10.9%,-5.1,0.0%
O=S(=O)(Nc1ccc(N2CCOCC2)cc1)c1ccc(F)cc1,1.3,-25.1%,24.0,17.9%
NNc1nc2c(-c3cccc(C(F)(F)F)c3)nnn2c2ccccc12,15.2*,25.9%,52.9*,6.57µM*
CCOc1ccc(S(=O)(=O)n2cc(F)c(=O)[nH]c2=O)cc1,4.1,13.1µM*,-18.4,?
COc1cccc2c1cc1c(=O)n(CC(=O)N3CCC(C)CC3)nc(C)n12,-1.1,111.4%,-5.4,11.9%
Cc1nc2c([nH]c3ccc(Br)cc32)s1,14.9*,?,22.3*,32.8%
CC1CCC(=NNC(=O)Cc2ccccc2)CC1 (stereo unspecified),14.1*,?,9.1,?
CC1(C)CC(=O)C(C(=O)C2CCN(S(=O)(=O)c3ccccc3)CC2)C(=O)C1,-9.6,42.3%,14.4,-12.5%
COc1ccc(/C=N/NC(=S)Nc2cccc(C(=O)O)c2)cc1OC,16.2*,?,26.1,60.8%
O=C(CC1Sc2ncnn2C1=O)Nc1ccccc1 (stereo unspecified),17.5*,1.0%,-7.8,·
CNc1c(NS(=O)(=O)c2cc(Cl)ccc2OC)c(=O)oc2ccccc12,4.5,-19.5%,3.5,-2.5%
CC(=O)C1(O)Cc2c(O)c3c(c(O)c2C(OC2CC(N)C(O)C(C)O2)C1)C(=O)c1c(O)cccc1C3=O (stereo unspecified),·,0.849µM*,·,1.51µM*
CC(C)OC(=O)CC(=O)CSc1nc2c(cc1C#N)CCCC2,36.8*,?,81.7*,38.5%
O=C(Nc1cccc(OCC(=O)N2CCOCC2)c1)c1cccc(Cl)c1,-1.1,9.1%,-4.3,60.8%
CCOC(=O)c1csc(COc2ccccc2Cl)n1,32.5*,2.0%,52.5*,36.6%
O=S(=O)(c1ccc(NCc2ccccc2)cc1)N1CCOCC1,-3.9,1.7%,-3.4,27.2%
COc1ccc(-n2ccnc2SCC(=O)NO)cc1,-4.8,?,-3.3,1.31µM*
Cc1ccc(/C=N/NC(=O)c2ccccn2)o1,41.6*,?,47.2*,101.1%
CC(C(=O)N1CCN(Cc2ccc3c(c2)OCO3)CC1)n1cc([N+](=O)[O-])cn1 (stereo unspecified),-5.2,2.7%,-5.5,9.0%
O=C(/C=C/c1ccccc1)N1CCC(Cc2ccccc2)CC1,30.5,8.28µM*,40.6,?
CC(Sc1n[nH]c(=O)n1Cc1ccccc1)C(=O)NCC1CCCO1 (stereo unspecified),·,6.2%,·,3.7%
O=C1COc2ccc(C(=O)COc3ccc([N+](=O)[O-])cc3)cc2N1,11.4,0.0%,22.4,0.0%
Cn1c(O)c(/C=C2\C=Nc3ccccc32)sc1=Nc1ccc(C(=O)O)cc1,0.7,7.7%,-34.5,4.7%
SMILES,Cycloheximide cs,Pf growth 96h,Shiga inhibitor,Pf growth 48h
OC(COC(c1ccccc1)c1ccccc1)CN1CCOCC1 (stereo unspecified),-0.9,9.8%,-6.1,6.2%
N#Cc1ccc(OCC(=O)NCC2COc3ccccc3O2)cc1 (stereo unspecified),·,-2.8%,·,8.1%
O=C(O)CSc1nc2ccccc2n1Cc1ccccc1,0.8,229.5%,-6.5,4.0%
Cc1ccc(C(=O)N/N=C/c2ccc(-c3ccccc3[N+](=O)[O-])o2)cn1,18.8*,-11.8%,20.4,-20.0%
O=c1c2ccccc2c(C=NCCCN2CCOCC2)c(O)n1Cc1ccc2c(c1)OCO2,-1.1,?,-10.3,?
CCOc1ccc2nc(NC(=O)CSc3ccc(Cl)cc3)sc2c1,18.5,·,39.2,?
CN(CCC1CCCCO1)C(=O)c1cc(COc2ccc(F)cc2F)on1 (stereo unspecified),20.9*,15.9%,43.8,-24.1%
CC(C)(C)c1ccc(Cn2nnc3c(=O)[nH]c(C4CCCN(C(=O)c5cccs5)C4)nc32)cc1 (stereo unspecified),-3.6,4.15µM*,2.5,?
CCCC(=O)NC(Nc1ccccc1F)C(Cl)(Cl)Cl (stereo unspecified),9.3,?,-5.8,?
O=C1C2CC=CCC2C(=O)N1Cc1nnc(-c2ccccc2Br)o1 (stereo unspecified),26.1*,-18.6%,67.7*,-8.3%
COC(=O)[C@@H](NC(=O)NC1CCCCC1C)C(C)C (stereo partly specified),-1.6,?,-4.0,3.1%
CC1C=CCC2C(=O)N(c3cc(Cl)ccc3O)C(=O)C12 (stereo unspecified),-3.1,0.3%,-10.5,11.0%
CCc1cccc(C)c1N=Cc1c(O)c2ccccc2oc1=O,8.9,10.4%,·,13.1µM*
CCOC(=O)c1c(NC(=O)C(F)(OC)C(F)(F)F)sc(C(=O)N2CCCCC2)c1C (stereo unspecified),-3.0,43.7%,-11.1,11.7µM*
Cc1nc2cc(NC(=O)c3cccc(S(C)(=O)=O)c3)ccc2o1,12.8*,-10.5%,34.8,11.9%
CCCCCCSc1ccc(-c2nc3ccc(C)cn3c2NC2CCCCC2)cc1,·,13.1µM*,·,9.28µM*
O=C(CCCOc1ccc(Cl)cc1)N1CCCCC1,40.3*,·,85.5*,70.3%
COC(=O)Cc1ccc(NC(=S)Nc2cccc(C)n2)cc1,15.8*,?,39.5,8.3%
CC1CCCC(C)N1C(=O)c1cc(-c2ccc(Cl)c(Cl)c2)on1 (stereo unspecified),-1.5,9.7%,1.9,127.2%
C/C=C/c1ccc(OCCCCN2CCN(CC)CC2)c(OC)c1,0.4,-8.6%,5.3,-15.3%
O=c1c2nncn2c2cc(C(F)(F)F)ccc2n1CCNc1ncc(C(F)(F)F)cc1Cl,-7.8,?,-10.2,?
CC(C)CCN1C(=O)c2ccc(C(=O)NCc3ccccn3)cc2C1=O,·,3.1%,·,22.6%
C/C(=N/NC(=O)c1ccco1)c1cccnc1,26.3,?,28.9,35.4%
Cn1c(CNc2ccc(F)cc2)nc2ccccc21,34.3*,-29.3%,71.4*,78.4%
Cc1ccc(CNC(=O)C2CCC(=O)N(CCc3ccc(Cl)cc3)C2)s1 (stereo unspecified),15.0,?,-5.0,5.8%
CCC(C)(C)NC(=O)C(c1ccc(OC)cc1)N(Cc1ccc(OC)cc1)C(=O)CCC(=O)Nc1cc(C)on1 (stereo unspecified),-2.7,3.0%,23.6,?
O=C(CSc1nnc(CNC(=O)c2cccs2)o1)Nc1ccc(Br)cc1,1.2,13.1µM*,1.8,7.2%
CC(C)C(NS(=O)(=O)c1c(Cl)cccc1Cl)C(=O)OCC(=O)c1c[nH]c2ccccc12 (stereo unspecified),-2.4,4.65µM*,-4.6,4.15µM*
Cc1cc2c(s1)c(C=O)c(C(=O)NCc1ccccc1F)n2C,·,-21.3%,·,?
Cc1nn(-c2ccccc2)c2nc(-c3ccccc3)cc(C(=O)N3CCOCC3)c12,-4.0,2.08µM*,-5.4,-18.9%
